Only some compounds are listed: those with a hit (about 7.4% of all), similar ones and a draw of the others.
ELG1 genotoxic: qHTS screen for small molecules that induce genotoxicity in human embryonic kidney (HEK293T) cells expressing luciferase-tagged ELG1; HEK293T ELG1-luciferase reporter, luminescence, 16 h; Potency, µM (doses to about 46 µM), for inactives: top-dose activity change, positive = activation, usual class: activators; actives 1.3% (n = 330,000); AID 504466, 2011; also: % of control where 0% means no effect; nearly all actives have a fitted effect of over 60% in size
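Step 1: seed 2,000 HEK293T ELG1-luciferase cells per well. Step 2: add compound or DMSO, incubate 16 hr at 37 °C. Step 3: ONE-Glo, 30 min at room temperature, read luminescence.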
SMN2 splice enh: qHTS Assay for Enhancers of SMN2 Splice Variant Expression; HEK293 SMN2-luciferase splicing reporter, luminescence, 30-36 h; Potency, µM (series often up to 46.1 µM), inactives show at the top dose activity change, positive = activation, most hits filed as activators; actives 2.8% (n = 210,000); also: % of control where 0% means no effect; nearly all actives have a fitted effect of over 55% in size
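HEK293 cells carry an SMN2 minigene-luciferase reporter in which exon 7 inclusion puts luciferase in frame. Cells were seeded at 2000 cells/well, attached for 10-12 hours, then exposed to compounds for 30-36 hours at 37C before ONE-Glo luminescence.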
FLuc modulator: qHTS profiling assay for firefly luciferase inhibitor/activator using purifed enzyme and Km concentrations of substrates (counterscreen for miR-21 project); purified FLuc, Km substrates, luminescence inhibition; Luciferin 4-monooxygenase (Photinus pyralis), P08659; actives 6.9% (n = 360,000); AID 588342, 2011; Potency, µM (doses to about 57.5 µM), for inactives: at the highest dose activity change, negative = inhibition, usual class: inhibitors;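 also: plate controls were vehicle for no effect and reference inhibitor for full effect; nearly all actives have a fitted effect of over 55% in size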
Target sequence (P08659 whole entry, looked up): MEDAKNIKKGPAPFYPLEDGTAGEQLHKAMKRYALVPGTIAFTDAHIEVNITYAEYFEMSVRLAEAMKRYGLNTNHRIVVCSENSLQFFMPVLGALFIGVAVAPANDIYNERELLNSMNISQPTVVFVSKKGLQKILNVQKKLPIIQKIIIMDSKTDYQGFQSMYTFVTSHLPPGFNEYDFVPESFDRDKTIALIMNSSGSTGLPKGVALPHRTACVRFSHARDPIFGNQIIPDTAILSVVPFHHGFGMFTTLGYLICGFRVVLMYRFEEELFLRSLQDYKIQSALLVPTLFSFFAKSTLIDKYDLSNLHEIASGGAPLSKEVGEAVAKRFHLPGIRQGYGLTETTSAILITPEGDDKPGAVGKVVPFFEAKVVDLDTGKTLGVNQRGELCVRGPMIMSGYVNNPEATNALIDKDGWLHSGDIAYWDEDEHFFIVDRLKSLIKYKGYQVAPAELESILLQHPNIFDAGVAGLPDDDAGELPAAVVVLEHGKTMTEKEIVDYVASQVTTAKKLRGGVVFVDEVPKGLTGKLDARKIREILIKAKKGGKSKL
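Biochemical qHTS of compounds, final roughly 60 µM downward over six points, against 10 nM purified firefly luciferase using Km concentrations of substrates (10 uM D-luciferin, 10 uM ATP) in Tris acetate pH 7.5 buffer; luminescence output.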
NPC1 promoter act: qHTS Assay for NPC1 Promoter Activators; Potency, µM (highest dose often 9.22 µM), without a hit: at the top dose activation, usual class: activators; Huh7 NPC1 promoter luciferase reporter, 24 h; actives 2.4% (n = 320,000); also: % of control where 0% means no effect; nearly all actives have a fitted effect of over 60% in size
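Luminescence from an NPC1 promoter-driven luciferase reporter in stably transfected Huh7 cells was measured after 24 h compound treatment at 37 °C, followed by 10 min ambient incubation with luciferase detection reagent.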
Rab9 prom act: qHTS Assay for Rab9 Promoter Activators. Huh7 Rab9 promoter-luciferase reporter, luminescence, 24 h. actives 2.8% (n = 320,000). Potency, µM (highest dose often 9.22 µM), for inactives: at the highest dose activation, negative = inhibition, actives largely listed as activators; also: % of control where 0% means no effect; nearly all actives have a fitted effect of over 60% in size
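Quantitative HTS format; Huh7 Rab9-luciferase reporter cells (1500/well) receive compound 2 h post-plating, incubate 24 h at 37 °C, then get luciferase reagent for 10 min before luminescence reading.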
* = called active by the depositor; u = inconclusive; x = no result given; [ ] = dose if it differs, or a comment. Calls follow the shape of the dose curve; as a rule, active = well fitted curve in the direction sought with a large enough effect; inconclusive = small, poorly fitted or top-dose-only effect, or another doubt; inactive = no such curve, though single readings can be large; an effect the other way counts as inactive or inconclusive. Potency is read from the fitted curve at half-maximal effect.

SMILES	ELG1 genotoxic	SMN2 splice enh	FLuc modulator	NPC1 promoter act	Rab9 prom act
O=[N+]([O-])/C=C\c1ccc(N2CCCC2)c(F)c1	-9.1%	5.62µM*	u	15.8%	26.8%
Cc1cccc(NC(=O)N2CCN(Cc3ccc(Cl)cc3)CC2)c1	-7.7%	-42.0%	0.0%	2.7%	5.4%
Cc1csc(NC(=O)CSc2nnc(NC(=O)NC(C)(C)C)s2)n1	26.2%	x	6.01µM*	2.9%	3.8%
Cc1ccc(-n2ncc3c(NC4CCCCC4)ncnc32)cc1	x	x	0.426µM*	x	x
CCN1CCN(c2cc(C)c3cc(NC(=O)c4cc(OC)cc(OC)c4)ccc3n2)CC1	u	15.1%	16.9µM*	26.1%	28.3%
c1ccc(C(c2cccc3c2ccc2ccccc23)[C@H](c2ccccc2)c2cccc3c2ccc2ccccc23)cc1 (stereo not given in full)	x	-0.8%[9.22 µM]	x	x	x
CCOC(=O)c1sc(NC(=O)c2cccs2)cc1C	2.06µM*	14.1µM*	1.2µM*	1.41µM*	1.78µM*
CC1(C)CC(=O)C(N=Nc2ccc(OC(F)F)cc2)=C(O)C1	u	-15.5%	16.9µM*	-0.6%	3.0%
CC(=O)Nc1ccc(Cc2nc3c([nH]2)c(=O)n(C)c(=O)n3C)cc1	0.0%	x	2.6%	0.9%	-5.0%[1.84 µM]
CCOc1ccc(-c2nc(-c3ccc(OC)cc3)no2)cc1OCC	-0.9%	-29.5%	-2.8%	-1.5%	0.9%
C/C(=N\NC(=O)c1ccoc1C)c1ccc(Br)s1	u	x	-4.3%	-3.0%	4.0%
CCN1CCN(c2cc(C)c3cc(NC(=O)c4ccncc4)ccc3n2)CC1	-7.0%	-12.4%	-2.2%	-0.1%	1.3%
O=c1c2ccccc2cnn1-c1ccc(Cl)nn1	11.2%	-6.2%	-18.9%	10.9%	16.3%
Cc1cccc(C)c1N=C1NN=C(c2ccccc2F)CS1	-4.9%	x	-25.9%	-2.7%	-3.6%
CCOc1c2ccoc2nc2c(OC)c(OC)ccc12	u	x	21.3µM*	13.9%	21.0%
CC(/C=N\NC(=O)Cn1c(C)nc2ccccc21)=C\c1ccccc1	-5.0%	-77.3%	2.9%	-21.9%	-30.1%
O=C(Nc1ccc(Br)cc1)c1ccc2c(c1)OCO2	8.2µM*	x	2.13µM*	1µM*	0.708µM*
O=C(Nc1nn(Cc2ccc(Cl)cc2)cc1Br)c1ccc(COc2ccccc2Cl)o1	-17.4%	-56.5%	-2.4%	-1.0%	-8.7%
C/C(=N\Nc1ccccc1C(=O)O)c1ccncc1	3.26µM*	x	10.7µM*	2.24µM*	3.16µM*
COc1ccc(-c2nc(C#N)c(N3CCC(C)CC3)o2)cc1	-5.0%	x	u	-3.6%	-9.2%
Fc1ccc2nc(Nc3nc4c(F)cccc4s3)sc2c1	2.0%	u	9.53µM*	u	u
CC(=O)c1sc(N/N=C\c2ccccc2O)nc1C	6.51µM*	u	3.38µM*	u	u
Cc1ccc(Cl)cc1NC(=O)CSc1nc2c(c(=O)[nH]1)CN(Cc1ccccc1)CC2	x	x	-3.5%	x	x
O=C(Nc1ccc2c(c1)C(=O)NC2=O)c1ccc2ncsc2c1	u	11.2µM*	u	u	u
CN1CCc2c(sc3c2C(=O)NC(c2ccc(OC(=O)c4ccccc4)cc2)N3)C1 (stereo not given)	x	15.8µM*	u	x	x
SMILES	ELG1 genotoxic	SMN2 splice enh	FLuc modulator	NPC1 promoter act	Rab9 prom act
Cc1cccc(NC(=O)COc2ccc(Br)cc2)n1	14.2%	-9.7%	23.9µM*	13.7%	10.6%
COc1ccc(-n2nc([N+](=O)[O-])c(=NCCCN3CCCC3=O)n2O)cc1	u	30.9%	-1.5%	u	1.58µM*
CCCCN1C=CC(=C2C(=O)c3ccccc3C2=O)C=C1	u	-66.8%	0.135µM*	u	0.0316µM*
O=C(NC1CCCC1)c1cc2ccccc2o1	u	x	u	28.2%	u
CCN(CC(=O)Nc1c(F)cccc1F)C(=O)/C=C/c1ccc(OCC#N)c(OC)c1	1.0%	x	5.9%	0.0%	-6.2%
CC(=O)Nc1sc(N/N=C/c2ccc(N(C)C)cc2)nc1-c1ccc(C)cc1	u	x	6.75µM*	24.1%	24.5%
CC(C)Cc1cc(C(=O)Nc2c(F)cc(F)cc2Br)no1	u	11.6%	u	-5.7%	2.5%
CC1(C)C=Cc2cc3ccc(=O)oc3cc2O1	u	14.1µM*	10.7µM*	u	u
Cc1cc(N2CCN(C)CC2)nc2ccc(NC(=O)Nc3ccccc3)cc12	x	x	4.78µM*	x	x
Cn1c(Cl)nc2ccccc21	-3.2%	u	2.3%	-6.5%	-0.7%
CCOc1cccc(-c2nc3cc(C)ccc3o2)c1	u	12.6µM*	0.953µM*	13.5%	u
O=C(Nc1cc2c(cc1C(=O)O)OCCCO2)c1ccc(F)cc1F	u	x	21.3µM*	-41.7%	24.4%
O=C(NCc1ccco1)c1sc2cc(F)ccc2c1Cl	11.5%	12.6µM*	15.1µM*	19.8%	28.5%
O=C(Nc1ccc(CN2CCS(=O)(=O)CC2)cc1)c1ccc(F)cc1	-1.8%	x	-0.6%	1.2%	-2.1%
Cc1cc(C)c(C#N)c(SCC(=O)Nc2cc(C)on2)n1	18.3µM*	x	x	x	x
CCN(C(=O)c1ccco1)c1nnc(-c2ccc(OC)cc2)s1	u	12.6µM*	0.953µM*	u	1.78µM*
COc1cc(/C=N/NC(=S)Nc2cccc(S(=O)(=O)N(C)C)c2)cc(OC)c1O	-4.2%	-8.4%	15.1µM*	-3.5%	-0.4%
Cc1cccc2c1-c1sc(C(=O)N3CCCCC3)cc1CO2	u	x	13.5µM*	3.55µM*	3.98µM*
N#C/C(=C\c1c(N2CCCCC2)nc2ccccn2c1=O)S(=O)(=O)c1ccccc1	-3.1%	x	2.2%	-1.3%	-4.5%
Cc1oc2c(C)c3oc(=O)c(CCC(=O)N4CCC(C(=O)NCCC(=O)O)(c5ccccc5)CC4)c(C)c3cc2c1C	-0.4%[9.26 µM]	x	-2.4%	-5.1%	-0.9%
Cc1cc(NC(=O)COC(=O)c2ccccc2S(=O)(=O)N(C)c2ccccc2)no1	-13.8%	6.31µM*	3.8%	-10.9%	8.2%
O=C(O)Cc1sc(-c2ccccc2Cl)nc1-c1ccccc1	-10.5%	-20.6%	23.9µM*	-5.8%	4.3%
c1ccc(CN=C2NN=C(c3cc4ccccc4o3)CS2)cc1	1.4%	17.7%	16.9µM*	17.6%	18.0%
Cc1ccc(NC(=O)COc2ccc3c(c2)OCO3)c(Cl)c1	u	x	1.51µM*	2.82µM*	u
COc1cc(C2Nc3cc(Cl)c(S(N)(=O)=O)cc3S(=O)(=O)N2)ccc1OCc1ccccc1 (stereo not given)	16.4µM*	8.5%	u	-1.8%	-3.7%
CC(=O)Nc1ccc(C(=O)OCc2ccccc2Br)cc1	15.1%	8.7%	u	6.7%	u
O=C(OCc1nnc(-c2ccc(Cl)cc2)o1)C12CC3CC(CC(O)(C3)C1)C2	u	11.7%	5.36µM*	2.82µM*	2.24µM*
CC1CN(S(=O)(=O)c2cccc(C(=O)Nc3ccc(S(=O)(=O)Nc4ncccn4)cc3)c2)CC(C)O1 (stereo not given)	0.2%	x	1.1%	-2.1%	2.6%
CNS(=O)(=O)c1cc(-c2nn3c(C)nnc3c3ccccc23)ccc1C	x	x	1.8%	x	x
CC1(C)CC(=O)C(N=Nc2cccnc2)=C(O)C1	3.1%	x	5.6%	0.4%	-1.8%

Bioassay records as filed in PubChem BioAssay.
